Test results reported in PubChem BioAssay AID1159580 (chemical genetic matrix, 2015).
Where “and” joins values, the source holds several entries; their conditions need not be identical. Identical values can stand only once. Hit rate of the full screen: of about 5,500 compounds, about 2,000 (36%) were called active. Roughly 18% stayed inconclusive and do not appear here. No stated cut-off is given here; in the data, active means normalized growth mostly below about 0.91 (no sharp cut-off); inconclusive means no clear call, values can overlap the other calls; inactive means mostly above about 0.92. The list shows a part of the results.

Assay: chemical genetic growth profiling, strain panel (AID 1159580);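 further: tested at 20 µM; growth read once vehicle control cultures reached saturation at 30 °C; 1 = growth at the plate median or of vehicle wells; lower values mean less growth of the strain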
Conditions: growth OD

Measured: normalized growth

NCC(CC(=O)O)c1ccc(Cl)cc1 (stereo not drawn)
inactive: S. cerevisiae deletion strains, locus YJR075W, strain HOC1, hits give low values 0.991 | S. cerevisiae deletion strains, locus YKL009W, strain mrt4, hits give low values 0.968 | S. cerevisiae deletion strains, locus YKL068W, hits give low values 1.01 | S. cerevisiae deletion strains, locus YKL085W, strain MDH1 (second series), hits give low values 0.991 | S. cerevisiae deletion strains, locus YKL085W, strain MDH1, hits give low values 0.991 | S. cerevisiae deletion strains, locus YKL160W, strain elf1, hits give low values 1.01 | S. cerevisiae deletion strains, locus YKR001C, strain vps1, hits give low values 0.974 | S. cerevisiae deletion strains, locus YKR026C, strain gcn3, hits give low values 0.995 | S. cerevisiae deletion strains, locus YKR091W, strain srl3, hits give low values 1 | S. cerevisiae deletion strains, locus YLL001W, strain dnm1, hits give low values 1.03 | S. cerevisiae deletion strains, locus YLL026W, hits give low values 1.01 | S. cerevisiae deletion strains, locus YLL041C, strain sdh2, hits give low values 0.993 | S. cerevisiae deletion strains, locus YLR027C, strain aat2, hits give low values 1.01 | S. cerevisiae deletion strains, locus YLR039C, strain RIC1, hits give low values 1.07 | S. cerevisiae deletion strains, locus YLR058C, strain SHM2, hits give low values 1.02 | S. cerevisiae deletion strains, locus YLR102C, strain apc9, hits give low values 0.985 | S. cerevisiae deletion strains, locus YLR113W, strain HOG1, hits give low values 1.05 | S. cerevisiae deletion strains, locus YLR221C, strain rsa3, hits give low values 0.976 | S. cerevisiae deletion strains, locus YLR258W, strain gsy2, hits give low values 0.984 | S. cerevisiae deletion strains, locus YLR262C, strain YPT6 (second series), hits give low values 0.995 | S. cerevisiae deletion strains, locus YLR262C, strain YPT6, hits give low values 1.08 | S. cerevisiae deletion strains, locus YLR268W, strain sec22, hits give low values 1.02 | S. cerevisiae deletion strains, locus YLR320W, strain mms22, hits give low values 0.968 | S. cerevisiae deletion strains, locus YLR330W, strain CHS5, hits give low values 1.02 | S. cerevisiae deletion strains, locus YLR342W, strain FKS1 (second series), hits give low values 1.03 | S. cerevisiae deletion strains, locus YLR342W, strain FKS1, hits give low values 1.03 | S. cerevisiae deletion strains, locus YLR357W, strain rsc2, hits give low values 1 | S. cerevisiae deletion strains, locus YLR370C, strain arc18, hits give low values 0.997 | S. cerevisiae deletion strains, locus YLR371W, strain rom2, hits give low values 0.985 | S. cerevisiae deletion strains, locus YLR384C, strain iki3, hits give low values 1.01 | S. cerevisiae deletion strains, locus YLR418C, strain cdc73, hits give low values 0.979 | S. cerevisiae deletion strains, locus YML016C, strain PPZ1, hits give low values 1.02 | S. cerevisiae deletion strains, locus YML032C, strain rad52, hits give low values 0.987 | S. cerevisiae deletion strains, locus YML120C, strain ndi1, hits give low values 0.999 | S. cerevisiae deletion strains, locus YML124C, strain tub3, hits give low values 0.983 | S. cerevisiae deletion strains, locus YMR058W, strain fet3, hits give low values 1.02 | S. cerevisiae deletion strains, locus YMR078C, strain ctf18, hits give low values 0.99 | S. cerevisiae deletion strains, locus YMR125W, strain sto1, hits give low values 0.97 | S. cerevisiae deletion strains, locus YMR129W, hits give low values 0.999 | S. cerevisiae deletion strains, locus YMR205C, strain PFK2, hits give low values 1.01 | S. cerevisiae deletion strains, locus YMR223W, strain ubp8, hits give low values 1 | S. cerevisiae deletion strains, locus YMR231W, strain pep5, hits give low values 1.01 | S. cerevisiae deletion strains, locus YMR263W, strain SAP30, hits give low values 1.01 | S. cerevisiae deletion strains, locus YMR307W, strain GAS1, hits give low values 1.1 | S. cerevisiae deletion strains, locus YNL067W, strain RPL9B, hits give low values 1 | S. cerevisiae deletion strains, locus YNL071W, strain lat1, hits give low values 0.991 | S. cerevisiae deletion strains, locus YNL128W, strain TEP1, hits give low values 1.01 | S. cerevisiae deletion strains, locus YNL153C, strain GIM3, hits give low values 1.01 | S. cerevisiae deletion strains, locus YNL175C, strain NOP13, hits give low values 0.977 | S. cerevisiae deletion strains, locus YNL183C, strain NPR1, hits give low values 0.993 | S. cerevisiae deletion strains, locus YNL197C, strain WHI3, hits give low values 1.04 | S. cerevisiae deletion strains, locus YNL209W, strain ssb2, hits give low values 0.997 | S. cerevisiae deletion strains, locus YNL224C, strain SQS1, hits give low values 0.993 | S. cerevisiae deletion strains, locus YNL233W, strain BNI4, hits give low values 1.01 | S. cerevisiae deletion strains, locus YNL248C, strain rpa49, hits give low values 0.961 | S. cerevisiae deletion strains, locus YNL250W, strain rad50, hits give low values 0.986 | S. cerevisiae deletion strains, locus YNL271C, strain bni1, hits give low values 0.987 | S. cerevisiae deletion strains, locus YNL298W, strain CLA4, hits give low values 0.984 | S. cerevisiae deletion strains, locus YNL307C, strain MCK1, hits give low values 0.977 | S. cerevisiae deletion strains, locus YNL322C, strain KRE1 (second series), hits give low values 0.985 | S. cerevisiae deletion strains, locus YNR049C, strain mso1, hits give low values 1.01 | S. cerevisiae deletion strains, locus YNR052C, strain pop2, hits give low values 0.979 | S. cerevisiae deletion strains, locus YOL012C, strain htz1 1.49 | S. cerevisiae deletion strains, locus YOL147C, strain pex11, hits give low values 0.984 | S. cerevisiae deletion strains, locus YOR001W, strain rrp6, hits give low values 0.99 | S. cerevisiae deletion strains, locus YOR061W, strain CKA2, hits give low values 1.02 | S. cerevisiae deletion strains, locus YOR069W, strain VPS5, hits give low values 1.01 | S. cerevisiae deletion strains, locus YOR070C, strain gyp1, hits give low values 0.98 | S. cerevisiae deletion strains, locus YOR080W, strain dia2, hits give low values 0.997 | S. cerevisiae deletion strains, locus YOR083W, strain WHI5 (second series), hits give low values 1.04 | S. cerevisiae deletion strains, locus YOR083W, strain WHI5, hits give low values 0.988 | S. cerevisiae deletion strains, locus YOR106W, strain vam3, hits give low values 1.02 | S. cerevisiae deletion strains, locus YOR136W, strain idh2, hits give low values 0.974 | S. cerevisiae deletion strains, locus YOR144C, strain elg1, hits give low values 0.992 | S. cerevisiae deletion strains, locus YOR184W, strain ser1, hits give low values 0.984 | S. cerevisiae deletion strains, locus YOR231W, strain MKK1, hits give low values 1.08 | S. cerevisiae deletion strains, locus YOR265W, strain rbl2, hits give low values 1 | S. cerevisiae deletion strains, locus YOR270C, strain vph1, hits give low values 0.976 | S. cerevisiae deletion strains, locus YOR290C, strain snf2, hits give low values 0.957 | S. cerevisiae deletion strains, locus YOR316C, strain cot1, hits give low values 0.986 | S. cerevisiae deletion strains, locus YPL051W, strain arl3, hits give low values 0.999 | S. cerevisiae deletion strains, locus YPL055C, strain LGE1, hits give low values 1.02 | S. cerevisiae deletion strains, locus YPL078C, strain atp4, hits give low values 1.02 | S. cerevisiae deletion strains, locus YPL106C, strain sse1, hits give low values 0.968 | S. cerevisiae deletion strains, locus YPL240C, strain hsp82, hits give low values 0.992 | S. cerevisiae deletion strains, locus YPL241C, strain CIN2, hits give low values 1.01 and 0.983 | S. cerevisiae deletion strains, locus YPL256C, strain CLN2, hits give low values 1.08 | S. cerevisiae deletion strains, locus YPR119W, strain clb2, hits give low values 0.993 | S. cerevisiae deletion strains, locus YPR141C, strain kar3, hits give low values 0.996 | S. cerevisiae deletion strains, locus YPR163C, strain tif3, hits give low values 0.99 | S. cerevisiae deletion strains, locus YPR167C, strain met16, hits give low values 0.991 | S. cerevisiae deletion strains, strain wtn01, hits give low values 0.992 | S. cerevisiae strains, strain wild type, hits give low values 1.03
